System: T1, ASK1
T1 construct: gene MAP3K5
Conditions: concentration: 1 μM, replicates: in singlicate; n = 1
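Also: KINOMEscan kinase panel screen.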

SMILES | %Inh
COc1ccc(NC(=O)c2ccoc2)cc1-c1ccc(C(=O)NCC2CC2)cc1 [GW810437] | 30%
CC(=O)Nc1cn2nc(Oc3cccc(NC(=O)c4cccc(C(F)(F)F)c4)c3)ccc2n1 | 0%
Cc1ccc(C)c(NC(=O)Nc2ccc(C)c(-c3ccc(C(=O)Nc4ccncc4)cc3)c2)c1 [GSK1398473] | 0%
CN(C)c1ncnc2nc[nH]c12 [SKF-31736] | 0%
Cc1ccc(O)cc1Nc1ccnc2cc(-c3ccc(CN4CCCCC4)o3)ccc12 [GW557777] | 37%
Cl.Cl.NCC(NC(=O)c1cc(-c2cccnc2)c(-c2ccnc3[nH]ccc23)s1)c1ccccc1 (stereo not shown) [GSK1323434] | 0%
CC(C)NCC(Cc1ccccc1)NC(=O)c1cc(Br)c(-c2ccnc3[nH]ccc23)s1.Cl.Cl (stereo not shown) [GSK1383281] | 0%
COc1cccc(NC(=O)NCCNc2ccnc(Nc3ccc(F)cc3)n2)c1 [GSK1379879] | 20%
Cc1cc(-c2ccnc(Nc3cccc(C#N)c3)n2)cc(C)c1O [GSK1440913] | 0%
Cc1ccc(O)cc1Nc1ccnc2ccc(C(C)(C)C)cc12 [GW856805] | 1%
O=C(Nc1n[nH]c2nc(-c3ccccc3)ccc12)C1CC1 [SB-708999] | 18%
Cl.Cl.NC(CNC(=O)c1cc(Br)c(-c2ccnc3[nH]ccc23)s1)c1ccccc1 (stereo not shown) [GSK1322949] | 0%
Cn1cc(-c2cnc(N)c3c(-c4ccc5c(c4)CCN5C(=O)Cc4ccccc4)csc23)cn1 [GSK2593074] | 21%

— publication PMC5540273 (PLoS ONE, 2017)
